# Compound activity (PubChem BioAssay)
# tim10-1 inh: growth inhibitors of tim10-1 mutant yeast; AID 463190; inhibition, % at 20 µM; 330,000 tested, 2.2% active; S. cerevisiae tim10-1 ts strain growth, BacTiter-Glo, 24 h;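 active = inhibition of at least 40%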;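 also: mutant grown at 25 °C; 0% = DMSO wells with yeast and 100% = wells holding no yeast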
# NLRP3 yeast inh: blocks the NALP3 inflammasome reconstituted in yeast; Yeast reconstituted NLRP3/ASC/caspase-1, beta-gal luminescence, 24 h; inhibition, % at 10 µM; 330,000 tested, 0.39% active;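 active = inhibition of 50% or more; inactive = inhibition below 50%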;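 also: plate controls were induced DMSO wells for no effect and uninduced yeast grown without galactose for full effect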
# tim23-1 inh: growth inhibitors of tim23-1 mutant yeast | 330,000 tested, 1.3% active | inhibition, % at 20 µM | S. cerevisiae tim23-1 growth, BacTiter-Glo luminescence, 24 h;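 active = growth inhibition of the mutant yeast at or above 50%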;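 also: temperature-sensitive mutant grown at 25 °C; plate controls were DMSO-treated mutant yeast for no effect and medium wells lacking yeast for full effect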
# TIM10 inh: growth inhibitors of TIM10 yeast strain. S. cerevisiae TIM10 strain growth, BacTiter-Glo luminescence, 24 h. inhibition, % at 10 µM. 330,000 tested, 1.4% active. AID 463195;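 active = inhibition of 40% or more at the single tested concentration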;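 also: wild-type TIM10 isogenic control strain grown at permissive 25 °C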
# NALP1 inh: inhibitors of NALP1 inflammasome in yeast; inhibition, % at 10 µM; 280,000 tested, 0.61% active; AID 2071; S. cerevisiae NALP1/ASC/caspase-1 growth, X-gal OD620, 72 h; in the data active = inhibition mostly above about 24%, no sharp cut-off; inactive = mostly below about 32%
# tim10 confirm: TIM10 yeast growth inhibition, confirmed | shares compounds with TIM10 inh | S. cerevisiae tim10 strain growth, BacTiter-Glo luminescence, 24 h | inhibition, % at 10 µM | 4,600 tested, 63% active | AID 463215;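 active = inhibition of yeast growth at or above a set limit in either of two replicates at 10 µM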;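 also: this counterscreen used the strain with wild-type TIM10; 0% = yeast with DMSO and 100% = medium wells lacking yeast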
# * hit, by the source's call; . = not tested or not shown; ! = not confirmed by another sample. Rows were chosen to be rich in hits. Some 4.1% of all compounds tested hit in one or more screens of this group.
SMILES,tim10-1 inh,NLRP3 yeast inh,tim23-1 inh,TIM10 inh,NALP1 inh,tim10 confirm
O=[N+]([O-])/C=C/c1cn(Cc2ccccc2)c2ccccc12,35,-2,44,46*,14,56*
CCc1ccccc1NC(=O)c1ccc([N+](=O)[O-])s1,37,9,11,50*,0,43*
O=C(O)c1ccc(NC2=C/C(=N/S(=O)(=O)c3ccccc3)c3ccccc3C2=O)cc1,38,-1,40,14,-12,.
CC(C)(C)C(=O)NC1(C(F)(F)F)NC(=O)N(c2ccccc2F)C1=O (stereo unspecified),-5,4,10,-11,.,.
COc1cccc(Nc2ccc(-n3ccnc3)nn2)c1,1,-9,3,0,-2,.
CCN(CC)S(=O)(=O)c1ccc(NC(=O)C2COc3ccccc3O2)cc1 (stereo unspecified),39,-3,36,40*,24,35*
Cc1nn(-c2ccccc2)c2[nH]c(=O)c(CNCC3CCCO3)cc12 (stereo unspecified),9,8,-5,6,7,.
CCN(c1ccccc1)S(=O)(=O)c1ccc(Cl)c(NC(=O)COC(=O)c2cc(O)c3ccccc3c2O)c1,28,12,35,45*,.,32*
Clc1c(CSc2nc3ccccc3o2)nc2ccccn12,12,35,19,43*,8,-26
COc1ccccc1NS(=O)(=O)c1cccc(C(=O)N/N=C2\CC(=O)CC(C)(C)C2)c1,-5,5,9,7,9,.
CCCNC(=O)NCCc1c(C)[nH]c2ccccc12,7,-3,4,-4,-10,.
O=C(Nc1ccc(Cl)cn1)c1ccc(Oc2ccccc2)cc1,-5,34,12,75*,5,17
O=C(Nc1ccc(N2CCN(C(=O)c3ccccc3)CC2)c(Cl)c1)c1ccco1,15,20,22,45*,9,36*
COc1ccc(C2C(C(C)=O)=C(O)C(=O)N2c2nccs2)c(OC)c1 (stereo unspecified),-7,1,1,0,16,.
CCc1ccc(C(=O)NNc2ccc(Cl)cc2)cc1,5,41,31,53*,10,53*
CCN(Cc1ccccc1)S(=O)(=O)c1c(C)[nH]c(C)c1C(=O)N1CCCC1,-7,1,-4,53*,20,-5
CCS(=O)(=O)N1CCC(C(=O)NCc2ccc(OC)cc2)CC1,5,16,7,10,5,.
O=C(c1cnccn1)N1CCc2c([nH]c3ccccc23)C1c1cccc(Cl)c1 (stereo unspecified),23,-3,30,41*,-11,24
CC(=O)Nc1sc2c(c1-c1nc3ccccc3s1)CN(C(C)C)CC2,12,5,43,65*,.,19
N/C(=N\OC(=O)c1ccco1)c1ccccc1,14,9,21,9,1,.
O=C(COC(=O)c1c(F)cccc1F)NCc1cccs1,-5,13,8,71*,.,-1
COc1cccc(N2CCN(S(=O)(=O)c3ccc4ccccc4c3)CC2)c1,23,18,26,14,.,.
O=C(OCC#CCSc1nnc(-c2ccc([N+](=O)[O-])cc2)o1)c1cccs1,36,15,22,41*,16,33*
CCOc1ccccc1/C=N/n1c(C2CCCCC2)n[nH]c1=S,13,23,37,43*,-2,50*
CCCOc1ccc(CC(=O)NNC(=S)Nc2ccccc2)cc1Br,31,20,42,46*,-15,27*
SMILES,tim10-1 inh,NLRP3 yeast inh,tim23-1 inh,TIM10 inh,NALP1 inh,tim10 confirm
CC(C)(C)Nc1nc(Cl)nc(Nc2ccccc2)n1,-5,-12,48,1,0,.
CCCCNC(=O)[C@H]1C[C@H]1[C@@H](O)[C@H](CO)NC(=O)[C@H](COCc1ccccc1)NC(=O)OC(C)(C)C,-16,0,3,6,19,.
O=C(Nc1cccc(S(=O)(=O)N2CCCCC2)c1)c1ccc([N+](=O)[O-])o1,-43,-3,-109,46*,6,27
COC(=O)Cc1ccc(NC(=S)NCc2ccccc2OC)cc1,20,18,-7,11,-9,.
Cc1nn(C(C)C(=O)NNC(=S)Nc2ccc(F)cc2)c(C)c1[N+](=O)[O-] (stereo unspecified),3,5,20,-13,-39,.
c1ccc(CNc2ncnc3ccccc23)cc1,8,11,-21,81*!,6,-16
